Measured values taken from PubChem BioAssay AID1030 (National Center for Advancing Translational Sciences (NCATS), 2008).
Out of some 220,000 compounds screened, about 16,000 (7.3%) were called active. Roughly 25% stayed inconclusive and do not appear here. Many of the other results were omitted from the sample, so actives are more common in it than they were. A number with no mark means an inactive call. Calls come from the whole dose curve; as a rule, active = well fitted inhibition curve with a large enough effect (not every such curve was filed as active); inconclusive = small, poorly fitted or top-dose-only effect, or another doubt; inactive = no such curve, though single readings can be large or run the other way.

These molecules were tested against Aldehyde dehydrogenase 1A1 (Homo sapiens) (UniProt P00352) (assay: qHTS Assay for Inhibitors of Aldehyde Dehydrogenase 1 (ALDH1A1)). Conditions: Purified ALDH1A1, NADH fluorescence, propionaldehyde substrate; series mostly up to 75.3 µM; activity, negative = inhibition: at the top concentration.
Potency is the fitted concentration of half-maximal effect.
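Throughout, for activity, negative = inhibition: plate controls were no enzyme wells and a reference inhibitor.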

Sequence of Aldehyde dehydrogenase 1A1 (Homo sapiens) (P00352 whole entry, looked up): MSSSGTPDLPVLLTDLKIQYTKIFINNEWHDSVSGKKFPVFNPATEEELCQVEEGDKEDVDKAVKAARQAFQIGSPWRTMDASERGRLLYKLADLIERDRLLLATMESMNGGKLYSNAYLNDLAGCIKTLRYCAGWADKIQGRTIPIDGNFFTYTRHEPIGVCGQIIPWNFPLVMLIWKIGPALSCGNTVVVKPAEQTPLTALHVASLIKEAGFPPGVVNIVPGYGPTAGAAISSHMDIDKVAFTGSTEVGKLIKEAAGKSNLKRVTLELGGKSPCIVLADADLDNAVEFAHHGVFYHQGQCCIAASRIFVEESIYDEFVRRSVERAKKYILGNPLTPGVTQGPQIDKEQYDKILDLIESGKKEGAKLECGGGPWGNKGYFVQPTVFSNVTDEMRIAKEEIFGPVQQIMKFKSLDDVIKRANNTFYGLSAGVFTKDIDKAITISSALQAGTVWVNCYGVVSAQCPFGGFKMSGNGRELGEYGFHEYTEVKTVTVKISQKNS

Row | SMILES | activity, negative = inhibition | Potency
1 | Cc1ccccc1C1=N/C(=C/c2cccnc2)C(=O)O1 | -2.62% | –
2 | CCNS(=O)(=O)c1ccc(NC(=O)Nc2cccc(OC)c2)cc1 | -8.67% | –
3 | C=C(C)Cn1c(N2CCN(CC)CC2)nc2c1c(=O)[nH]c(=O)n2C | -2.67% | –
4 | CN(C)c1ccc(C=NCCc2ccc(S(N)(=O)=O)cc2)cc1 | – | 0.708 µM (active)
5 | Cc1c(Br)c([N+](=O)[O-])nn1CC(=O)Nc1sc2c(c1C(=O)OC(C)C)CCC(C)C2 (centres undefined) | 11.3% | –
6 | Cc1ccc(-n2c(C)cc(C(=O)CN3C(=O)C(=O)N(C4CCCC4)C3=O)c2C)cc1 | 1.53% | –
7 | Cc1c(CN2CCCC(C(=O)c3cccc(Cl)c3)C2)c(=O)n(-c2ccccc2)n1C (centres undefined) | 11.4% | –
8 | CC(Cc1cccs1)NC(=O)c1cccc(Cl)c1 (centres undefined) | 5.57% | –
9 | Cc1ccccc1OCCOc1ccc([N+](=O)[O-])cc1/C=N/n1cnnc1 | 1.94% | –
10 | Cn1cc(CCC(=O)N2CCCC(C(=O)c3ccc(C(C)(C)C)cc3)C2)cn1 (centres undefined) | -17.2% | –
11 | COc1ccc(OC)c2[nH]c(=O)c(CCNC(=O)C(=O)c3c[nH]c4ccccc34)cc12 | 5.85% | –
12 | COc1ccc(NS(=O)(=O)c2ccc(NC(=S)NC(=O)CC(C)C)cc2)cc1 | – | 12.6 µM (active)
13 | C=C(C)CSc1nc(N)c2c3c(sc2n1)CCC3 | 1.92% | –
14 | CCN(CCCNC(=O)CSc1cc(=O)n(C)c2cc(Cl)ccc12)Cc1ccccc1 | -4.41% | –
15 | COc1ccc(CN(C)Cc2nc3cc(OC)c(OC)cc3c(=O)[nH]2)c(OC)c1 | 6.82% | –
16 | C=C(Cl)COC(=O)C1C2C=CC(C2)C1C(=O)O (centres undefined) | – | 17.8 µM (active)
17 | O=C(COc1cccc2ccccc12)Nc1cc(S(=O)(=O)N2CCOCC2)ccc1N1CCOCC1 | -7.3% | –
18 | CC(C)OCCCNC(=O)c1cc(Sc2ccc(F)cc2)nc2ccccc12 | -5.97% | –
19 | CCCCc1ccc(S(N)(=O)=O)cc1 | -5.42% | –
20 | Cc1cc(C(=O)CC#N)c(C)n1-c1c(C)n(C)n(-c2ccccc2)c1=O | 17.2% | –
21 | Cc1ccccc1CC1(CO)CCCN(C(=O)c2cc(-c3ccccc3)no2)C1 (centres undefined) | 6.3% | –
22 | Cc1ccc2[nH]c3c(c2c1)CN(C(=O)CN1CCN(c2ccccc2)CC1)CC3 | – | 17.8 µM (active)

Row | SMILES | activity, negative = inhibition | Potency
23 | CNS(=O)(=O)c1ccc(NC(=O)C2CC(=O)N(c3ccc(Cl)cc3)C2)cc1 (centres undefined) | 5.48% | –
24 | COc1ccccc1C1CCN(c2ccc([N+](=O)[O-])cn2)CC1 | -3.06% | –
25 | CC(=O)Nc1ccc(Nc2nc3c(S(=O)(=O)c4ccc(C)c(C)c4)nnn3c3ccccc23)cc1 | 139% | –
26 | CCCN(CC(=O)Nc1ccccc1C)C(=O)c1cc(=O)[nH]c2ccccc12 | -3.3% | –
27 | CCOc1cccc(C(=O)Nc2cccnc2)c1 | 13.5% | –
28 | O=C(O)c1ccccc1-c1ccccc1C(=O)NCc1cccnc1 | -2.71% | –
29 | COCCN(C(=S)Nc1ccccc1OC)C1CCN(C(C)C)CC1 | -1.56% | –
30 | CN(C)c1nc(N)nc(CSc2ccccn2)n1 | -4.05% | –
31 | O=C(Nc1ccc(N2CCN(C(=O)C3CC3)CC2)cc1)c1cccs1 | -2.48% | –
32 | S=C(NCCCc1cnc[nH]1)NCCCN(Cc1ccc(Cl)c(Cl)c1)c1ccc(Br)cn1 | 16.4% | –
33 | CCc1n[nH]c(=S)n1/N=C/c1c[nH]c2ccc(Br)cc12 | 3.56% | –
34 | O=C(c1cccc(F)c1)N1CCC(O)(c2cccnc2)CC1 | -1.82% | –
35 | COc1ccccc1NC(=O)c1c(Br)cnn1C | 3.41% | –
36 | COc1ccc(-n2c(C)nn(CC3CC3)c2=O)cc1 | -1.71% | –
37 | Nc1c(C(=O)NCc2ccccc2)nnn1Cc1cccc(Cl)c1 | 14.8% | –
38 | S=C(NNC(=S)NC1CC2C=CC1C2)NC1CC2C=CC1C2 (centres undefined) | – | 12.6 µM (active)
39 | O=C(Nc1cccnc1)c1ccc2c(c1)OCO2 | 3.17% | –
40 | CC(=O)N/N=C(\C)c1ccc(Br)cc1Br | 12% | –
41 | OCC1(Cc2ccccc2C(F)(F)F)CCN(Cc2cccc3cnccc23)CC1 | -3.56% | –
42 | C/C(=N\OCC(=O)Nc1ccc(Br)cc1)c1cccs1 | 3% | –
43 | C#CCN1C(=O)C(O)(CC(=O)c2cc(OC)ccc2OC)c2ccccc21 (centres undefined) | – | 3.55 µM (active)
44 | O=C(Nn1cnc2ccccc2c1=O)c1ccc([N+](=O)[O-])cc1Cl | 2.25% | –

Row | SMILES | activity, negative = inhibition | Potency
45 | CCc1nc2oc3ccccc3c(=O)c2c(=O)n1Cc1ccc(OC)cc1 | 8.05% | –
46 | Cc1ccc(N2C(=O)CC(Sc3ncn[nH]3)C2=O)cc1 (centres undefined) | – | 11.2 µM (active)
47 | COc1cc(C2C(N3C(=O)c4ccccc4C3=O)C(=O)N2c2ccc(C)c(C)c2)cc(OC)c1OC (centres undefined) | 3.1% | –
48 | COc1ccc(NC2=CC(=S)NC(C)(C)C2)cc1 | 1.47% | –
49 | Cc1ccc(S(=O)(=O)NCC(C)NS(C)(=O)=O)cc1 (centres undefined) | – | 14.1 µM (active)
50 | Cc1ccc(N2C(=O)C(NC(=O)c3c(F)cccc3F)(C(F)(F)F)C3=C2CC(C)(C)CC3=O)cc1 (centres undefined) | -7.84% | –
51 | O=C(CSc1ccc(-c2cccs2)nn1)Nc1ccccc1F | -4.56% | –
52 | CC(=O)CCC(=O)c1ccc2ccccc2c1 | -5.73% | –
53 | COc1ccc(N2C(=O)C(CC(=O)Nc3ccccc3)N(Cc3ccc(OC)c(OC)c3)C2=O)cc1 (centres undefined) | 2.78% | –
54 | CN(C)CCCN1C(=O)CSC1c1ccc([N+](=O)[O-])cc1 (centres undefined) | 4.08% | –
55 | N/C(=N\S(=O)(=O)c1cc(C(F)(F)F)cc(C(F)(F)F)c1)c1cccs1 | -0.599% | –
56 | Cc1cc(NC(=O)CSc2nccn2-c2ccc([N+](=O)[O-])cc2)no1 | 14.9% | –
57 | Cc1ccc(S(=O)(=O)NC(=O)N2CCCN(Cc3ccc(F)cc3)CC2)cc1 | 8.46% | –
58 | CCOC(=O)c1ccccc1NC(=O)CSc1nc2ccccc2c(=O)[nH]1 | -3.53% | –
59 | Cc1cccc(NC(=O)CN2C(=O)c3ccccc3C2=O)c1C | 11.6% | –
60 | COc1ccc(C(=O)COC(=O)c2nn(C)c(=O)c3ccccc23)c(OC)c1 | 4.94% | –
61 | O=C(CN(CC1CCCO1)C(=O)CNS(=O)(=O)c1ccc(F)cc1)NCc1ccco1 (centres undefined) | 4.66% | –
62 | Cc1ccc(-c2c[n+](=O)c3c(n2[O-])CCC3)cc1 | 7.22% | –
63 | O=C(CN1C(=O)NC2(CCCCCC2)C1=O)NC1CC1 | 8.47% | –
64 | COc1ccc(Nc2nc(N)nc(CSC(=S)N3CCC(C)CC3)n2)cc1 | – | 3.16 µM (active)
65 | COc1cc(OC)cc(-c2nnc(SCC(=O)Nc3ccc(C(=O)O)cc3)s2)c1 | -8.2% | –
66 | CN1CCN(C(=O)CCc2nc(-c3ccc(Cl)cc3)no2)CC1 | 11.6% | –

Row | SMILES | activity, negative = inhibition | Potency
67 | COc1ccc(-c2nc(N)sc2C2(O)C(=O)Nc3c(Br)cc(F)cc32)cc1OC (centres undefined) | – | 11.2 µM (active)
68 | C=CCn1c(Oc2ccc(C(=O)OC)cc2)nc2c1c(=O)n(C)c(=O)n2C | 7.05% | –
69 | Cc1ccc(OCC(=O)Nc2ccc(S(=O)(=O)Nc3ccccn3)cc2)cc1 | -0.623% | –
70 | CC(=O)COc1ccc2c(-c3ccccc3)cc(=O)oc2c1 | – | 6.31 µM (active)
71 | CC(C)c1ccc(N2CCN(C(=O)c3ccccc3NC(=O)/C=C(\C(=O)O)c3ccccc3)CC2)cc1 | – | 22.4 µM (active)
72 | O=C(N/N=C/c1ccc(Cl)cc1)c1nc2ccc([N+](=O)[O-])cc2c(=O)[nH]1 | -8.44% | –
73 | Cc1nn(C(=O)c2ccoc2C)c(N)c1-c1ccccc1 | 1.61% | –
74 | COc1cccc(OC)c1C(=O)Nc1nnc(C(C)C)s1 | – | 7.08 µM (active)
75 | CN(C)/C=C1\C=C(c2ccccc2)OC1=O | – | 10 µM (active)
76 | NNC(=O)C1CCCn2c1nc1sc3c(c1c2=O)CCCC3 (centres undefined) | – | 12.6 µM (active)
77 | COC(=O)c1c(NC(=O)CN(c2ccc(C)c(C)c2)S(C)(=O)=O)sc2c1CCCC2 | -27.4% | –
78 | CCOC(=O)c1sc(NC(=O)CSc2nc3c(c(=O)n2-c2ccccc2)SCC3)c(C(=O)OCC)c1C | 3.33% | –
79 | Cc1cc(Cl)ccc1C(=O)C1CCCN(C(=O)CCN2CCCO2)C1 (centres undefined) | -15.5% | –
80 | Cc1ccccc1-c1n[nH]c(=S)n1/N=C/c1ccc(-c2ccccc2Br)o1 | – | 14.1 µM (active)
81 | CC(=O)Nc1nc2ccccc2n1Cc1ccc(C)cc1 | 0.717% | –
82 | O=C(c1ccc(F)cc1)n1cc(C(=S)N2CCOCC2)c2ccccc21 | – | 31.6 µM (active)
83 | Cc1ccc(C)c(Cn2cnc3c(oc4ccccc43)c2=O)c1 | 2.37% | –
84 | CC1=NNC(=O)C1CCC(=O)N/N=C\c1cccc(Cl)c1 (centres undefined) | 9.21% | –
85 | O=C1CCCC(O)=C1N=Nc1ccc2ncsc2c1 | – | 25.1 µM (active)
86 | Cc1cccc(C(=O)Nc2ccccc2N2CCN(c3ccc(F)cc3)CC2)c1 | -8.56% | –
87 | COc1ccc(-c2nnc(SCC(=O)c3ccco3)n2-c2ccccc2)cc1 | 2.43% | –
88 | COC(=O)C1=C(NC(=O)C(C)(C)C)CCS1 | 6.13% | –

Row | SMILES | activity, negative = inhibition | Potency
89 | CCc1ccc(OCC(=O)OCC(=O)c2c(N)n(C)c(=O)n(C)c2=O)cc1 | 0.715% | –
90 | COC(=O)c1cccc(-n2[nH]nnc2=S)c1 | – | 2.82 µM (active)
91 | CCCNC(=S)N1CCCC(c2nc3ccccc3[nH]2)C1 (centres undefined) | 9.56% | –
92 | COc1ccc(C2OC(=O)CC2C(=O)NC(C)C)cc1 (centres undefined) | – | 15.8 µM (active)
93 | CCN(c1ccccc1)S(=O)(=O)c1ccc2[nH]c(=O)[nH]c2c1 | -0.299% | –
94 | O=C(c1ccccc1)c1ccc(OC(=O)N2CCCC2)cc1 | -4.99% | –
95 | Cc1ccc(S(=O)(=O)NCCc2nnc3ccc(SCc4cccnc4)nn23)cc1 | -5.59% | –
96 | CCOC(=O)c1c(NC(=O)CSc2nnc(Cc3csc(N)n3)n2C)sc(C)c1C | – | 7.94 µM (active)
97 | Cc1ccc(-c2csc(-c3cc(C)on3)n2)cc1 | 2.55% | –
98 | CCc1ccc(C(=O)OCC(=O)NCC(F)(F)F)cc1 | -2.12% | –
99 | O=C(/C=C/c1ccco1)Nc1ccc(Oc2ccccc2)cc1 | 2.63% | –
100 | CCOc1ccc(CN2CCN(Cc3ccon3)CC2CCO)cc1 (centres undefined) | -7.29% | –
101 | CC(C)CN1CCNC(=O)C1CC(=O)N(C)CC1CCOCC1 (centres undefined) | -15.6% | –
102 | O=C(O)C1CCN(C(=O)c2cc(F)cc3c2OCOC3)CC1 | -4.59% | –
103 | Cn1c(N)cc(-c2ccc(F)cc2)c(C#N)c1=O | -6.05% | –
104 | COc1ccc([N+](=O)[O-])cc1NC(=O)C(C)OC(=O)C1c2ccccc2Oc2ccccc21 (centres undefined) | 4.85% | –
105 | COCCNC(=O)C(OC(=O)c1cccs1)c1ccc(F)cc1 (centres undefined) | 3.83% | –
106 | Cn1c(=O)[nH]c(=O)c2c1nc(N1CCN(CCO)CC1)n2CCSc1nc2ccccc2s1 | 3.29% | –
107 | COc1ccc(Cn2c(=O)cc(C)[nH]c2=S)cc1 | -0.953% | –
108 | CCOC(=O)c1ccc[n+](CC(=O)Nc2ccccc2OC(F)F)c1 | 3.54% | –
109 | CCC(CC)NC(=O)/C=C/c1cccc([N+](=O)[O-])c1 | -3.2% | –
